Source: PubChem (several laboratories)
This is a sample that favours compounds with a hit; in the whole collection about 1.3% have one here.
S1P2 ag: activates the human S1P2 receptor; actives 0.46% (n = 97,000); S1P2-expressing cell line, agonist reporter read-out; activation, % at 4.5 µM; in the data active = activation above about 16%;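 also: 0% = vehicle low control and 100% = maximal reference agonist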
Phagocyt inh: blocks phagocytosis by macrophages; J774A.1 macrophage IgG-bead phagocytosis, imaging; inhibition, % at 5 µM; actives 0.07% (n = 110,000); AID 1029;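 active = inhibition above the mean of the plate negative controls plus 5 SD, cut at about 13% in these data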;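 also: phagocytic index as fraction of beads internalized from green versus red external bead signal; plate controls were DMSO negative control for no effect and cytochalasin-D positive control for full effect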
GALR2 antag: GALR2 (human) receptor antagonism; GALR2-expressing cells, antagonist mode; inhibition, % at 4 µM; actives 0.39% (n = 140,000); in the data active = inhibition above about 27%;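 also: cells stimulated with galanin 1-16 at roughly its EC80; 0% = agonist challenge control and 100% = basal control without agonist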
Target sequence (O43603 whole entry, looked up): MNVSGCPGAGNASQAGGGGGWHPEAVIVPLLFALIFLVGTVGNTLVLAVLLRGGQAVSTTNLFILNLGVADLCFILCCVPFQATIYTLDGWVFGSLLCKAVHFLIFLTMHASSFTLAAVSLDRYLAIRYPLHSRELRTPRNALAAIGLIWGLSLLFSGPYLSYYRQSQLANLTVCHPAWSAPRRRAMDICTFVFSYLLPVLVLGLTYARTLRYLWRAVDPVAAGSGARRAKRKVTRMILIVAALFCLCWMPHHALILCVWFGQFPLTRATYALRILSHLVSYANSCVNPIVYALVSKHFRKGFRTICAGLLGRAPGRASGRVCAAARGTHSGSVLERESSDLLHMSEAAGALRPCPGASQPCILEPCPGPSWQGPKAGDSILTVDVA
S1P2 antag: antagonists of human S1P2 receptor. O95136. cell-based S1P2 antagonist assay, inhibition at 5 uM. inhibition, % at 5 µM. actives 0.21% (n = 97,000). AID 736; in the data active = inhibition above about 45%;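 also: CRE beta-lactamase reporter cells expressing human S1P2 stimulated with S1P; 0% = agonist at EC80 alone and 100% = agonist plus reference antagonist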
GALR2 agonist: activates the human galanin receptor 2 | AID 803 | activation, % (no concentration beside the values) | GALR2-expressing cells, agonist activation read-out | O43603 | actives 0.48% (n = 140,000); in the data active = activation above about 5%, passing the limit was not always enough;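 also: 0% = vehicle buffer wells and 100% = reference agonist at full effect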
Starred values were filed as active, the others as inactive; . = no result given; [ ] = remark or other dose.

SMILES	S1P2 ag	Phagocyt inh	GALR2 antag	S1P2 antag	GALR2 agonist
Cc1nn(-c2ccccc2)c(N2CCCC2)c1/C=N/n1cnc2scc(-c3ccccc3)c2c1=O	-9	-2	-5	23	-2
NC(=O)COC(=O)CNC(=O)c1ccc(Cl)cc1	-1	3	-5	0	-2
CCN(CC)S(=O)(=O)c1ccc(C(=O)OCn2c(SC)nnc(C)c2=O)cc1	.	-3	0	.	-2
N#CCN1CCN(CC(=O)Nc2cccc3ccccc23)CC1	760*	.	3	3	-2
Clc1cccc(Cl)c1Cn1cnc2c(N3CCCCCC3)ncnc21	10	-2	2	-31	1
O=C(CSC1=NCCS1)Nc1ccnc2ccccc12	.	-1	35*	.	-2
O=S(=O)(N/N=C\c1cn(-c2ccccc2)nc1-c1ccccc1)c1ccccc1	-9	.	2	16	-2
COc1cccc(/C=N/Nc2snc(SC)c2C#N)c1	-9	.	14	1	-1
CN(C)S(=O)(=O)c1cccc(-c2nn(-c3ccccc3)cc2/C=C(\C#N)c2nc3ccccc3[nH]2)c1	.	-6	-7	.	7.3*
CC(=O)N/C(=C/c1ccc2c(c1)OCO2)C(=O)NCC(=O)O	.	-4	4	.	-1
Cn1c(=O)c2ncn(CC(=O)NCCOCc3ccccc3Cl)c2n(C)c1=O	.	-5	5	.	-1
CC(C)(C)c1ccc(C(=O)OCCNC(=O)c2c(Cl)nc3ccccn23)cc1	-5	-1	7	-8	-3
O=C1c2cccc3c(N4CCCCC4)ccc(c23)C(=O)N1c1ccc(Cl)cn1	-6	.	9	51*	-1
O=C(Nc1nc2ccccc2s1)c1cc2c(s1)-c1ccccc1OC2	40*	-1	-4	-45	3
O=C(CN1CCCCC1)NCCNc1ccc(C(F)(F)F)cc1[N+](=O)[O-]	.	-2	3	.	-1
CCOc1cccc2sc(Nc3nc4ccc(NC(C)=O)cc4s3)nc12	.	-5	6	.	8.1*
COC(=O)/C=C/C(=O)Nc1cccc(C(F)(F)F)c1	.	-2	-13	.	0
COC(=O)c1c(C)[nH]c(C(=O)/C=C/c2ccccc2)c1C	.	-7	7	.	6.2*
COc1ccc(CNC(=O)c2c(N)n(CCCN3CCOCC3)c3nc4ccccc4nc23)cc1	39*	-1	-35	-73	32*
Cc1noc2ncnc(Sc3c(Cl)cccc3Cl)c12	-6	0	20	48*	-3
CCn1c2ccccc2c2nc3ccccc3nc21	19*	0	-4	-36	1
c1ccc(-c2c3ccccc3nc3[nH]c4ccccc4c23)cc1	.	.	-5	.	5.0*
Cc1cccc(-c2nnn3c2nc(NCCc2ccc(S(N)(=O)=O)cc2)c2ccccc23)c1	.	0	18	.	4
Cc1ccccc1CCN(C(=O)Cn1nnc2ccccc21)C(C(=O)NCC1CCCO1)c1nc2ccccc2n1C (stereo not given)	.	-13	2	.	1
COc1ccc(C(=O)OCCNC(=O)c2c(Cl)nc3ccccn23)cc1	21*	-1	-7	-28	-1
SMILES	S1P2 ag	Phagocyt inh	GALR2 antag	S1P2 antag	GALR2 agonist
Cc1ccc(NC(=O)c2ccc(CN3CCc4ccccc4C3)cc2)cc1	-4	-2	-6	-7	-1
Cn1c(=O)[nH]c(=O)c2[nH]c(N(Cc3ccccc3)Cc3ccccc3)nc21	5	0	-21	56*	1
CCOC(=O)c1sc(Nc2nc3c(OC)cccc3s2)nc1C	.	5	-3	.	46*
CCCCCOC(=O)c1[nH]c2c(c1C)C(=O)CC(c1ccco1)C2 (stereo not given)	.	.	35*	.	2
COc1ccc(CC(=O)Nc2cccc(-c3nnc(-c4cccc(C)c4)o3)c2)cc1OC	.	0	28*	.	-1
CC(C)c1ccc2[nH]c(O)c(N=NC(=O)c3ccc(CSc4nncn4C)cc3)c2c1	.	-14	-1	.	5.1*
COc1cccc(N2CCN(c3ncnc4c3cnn4-c3ccc(C)cc3C)CC2)c1	-11	-1	2	66*	-4
CCN(CC)c1ccc2cc(S(=O)(=O)c3ccc(C)cc3)c(=O)oc2c1	.	-1	3	.	6.0*
COc1cc2nc(SCc3ccc(Cl)cc3Cl)n(Cc3cccs3)c(=N)c2cc1OC	-6	.	-12	16	-2
Cc1nn(Cc2c(Cl)cccc2Cl)c(C)c1N	-3	.	-9	16	0
Cc1cc(-n2c(C)cc(C(=O)CSc3nnc4sc5ccccc5n34)c2C)no1	-2	1	-3	-14	-3
Cc1c(Cc2ccccc2)c(=O)oc2c(CN(C)C)c(O)c(Cl)cc12	.	.	3	.	8.3*
O=c1c2[nH]c3ccccc3c2ncn1CCC1=CCCCC1	1	-1	11	-13	0
Cc1cccc(-n2c(SCc3cc(=O)n4ccsc4n3)nc3ccccc32)c1	26*	.	0	-42	1
CCOC(=O)C1=NN(c2ccccc2)C2=NC(C)=C(C(=O)OC)C(c3ccc(C)cc3)N12 (stereo not given)	.	-17	-4	.	0
NCCCCC(NC(=O)C1CCCN1C(=O)C1CSSCC(N)C(=O)NC(Cc2ccc(O)cc2)C(=O)NC(Cc2ccccc2)C(=O)NC(CCC(N)=O)C(=O)NC(CC(N)=O)C(=O)N1)C(=O)NCC(N)=O (stereo not given)	.	.	-12	.	0
O=C(CSc1nc2ccccc2[nH]1)NCC1CCCO1 (stereo not given)	.	4	-2	.	0
CCOC(=O)c1c(NC(=O)CN2C(=O)NC(C)(c3ccc(Cl)cc3)C2=O)sc(C(=O)NC)c1C (stereo not given)	.	-11	-9	.	1
C/C(=N/N=C1/NC(=O)CC(C(=O)Nc2ccccc2)S1)c1cccs1 (stereo not given)	.	-11	5	.	-1
Cc1ccc(OCc2nnc(SCC(=O)Nc3nccs3)n2-c2ccccc2)cc1C	-2	-2	-9	-16	-1
CC(C)c1ccc(/C=N/NC(=O)c2nnn(-c3nonc3N)c2CSC2=NCCS2)cc1	.	-1	4	.	1
O=[N+]([O-])c1ccc(N/N=C/c2cn(-c3ccccc3)nc2-c2ccccc2)cc1	-6	.	-3	67*	0
O=C(Nc1ccc2nc(-c3cccs3)[nH]c2c1)c1cccs1	4	-1	14	-28	-1
COc1cc2c(cc1OC)C(COc1ccc3c(C)cc(=O)oc3c1)N(C(=O)c1ccco1)CC2 (stereo not given)	21*	.	2	-8	-1
CCOC(=O)c1[nH]c2ccc(F)cc2c1NC(=O)c1cc(OC)c(OC)c(OC)c1	18*	0	6	-33	-1
SMILES	S1P2 ag	Phagocyt inh	GALR2 antag	S1P2 antag	GALR2 agonist
CCCCn1c(NC(=O)c2ccccc2Cl)c(C#N)c2nc3ccccc3nc21	14	7	-1	-7	7.3*
Cc1cc(C)n2cc(CSc3nnnn3-c3ccccc3)nc2n1	-7	0	-3	-22	-1
COc1ccc(Nc2nc(N3CCCCC3)c3ccccc3n2)cc1	-5	.	19	56*	0
Nn1c(SCc2cccc(C(F)(F)F)c2)nnc1-c1ccco1	-11	0	-16	2	-2
Cc1ccc(SCc2cc(=O)n3ccsc3n2)c(C)c1	.	-12	1	.	0
Fc1cc(Br)ccc1Nc1nc2ccccc2n2nnnc12	.	.	7	.	6.1*
